Measurements as given in PubChem BioAssay (NCI).
This is part of a sample that, as a whole, favours compounds with a hit. Of some 83,000 tested, about 20% had one in any assay.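 Plates (96-well) were seeded with cells, treated with compound at one concentration, and incubated for 48 hours before percent growth was determined.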 A number with no mark means an inactive call. Calls of active or inactive are those of the source. Rule for the calls: active = growth percent below 10; inactive = the rest.

Experiments:
Test in all cases: NCI-60 one-dose screen, 48 h (100 = growth as untreated, 0 = no growth, -100 = all killed)
Settings in all cases: 10 µM unless noted
[1] = system: NCI-H23 lung
[2] = system: NCI-H226 lung
[3] = system: NCI-H322M lung
[4] = system: HOP-62 NSCLC
[5] = system: NCI-H460 lung
[6] = system: HOP-92 NSCLC
[7] = system: NCI-H522 lung
[8] = system: A549/ATCC NSCLC
[9] = system: 786-0 renal
[10] = system: COLO 205 colon

Structure (SMILES)	growth [1]	growth [2]	growth [3]	growth [4]	growth [5]	growth [6]	growth [7]	growth [8]	growth [9]	growth [10]
Oc1ccc(CSc2nnc(-c3ccc(Oc4ccccc4)cc3)n2-c2ccccc2)c2cccnc12	21.3%	18.9%	18.3%	15%	0.254% (active)	10.5%	15%	11.8%	21.6%	27.7%
C=CCn1c(SCC(=O)Nc2ccc(OC)cc2)nnc1-c1ccc(Cl)cc1	81.1%	88.8%	96.4%	101%	104%	68.8%	83.4%	103%	104%	107%
CN1CCN(Cc2ccc(NC(=O)c3cncc(C#Cc4cnc5ccc(O[C@H]6CCOC6)nn45)c3)cc2C(F)(F)F)CC1	-53.5% (active)	-63.8% (active)	-36.4% (active)	-77.7% (active)	-77.7% (active)	-38.3% (active)	-72.1% (active)	-87.7% (active)	-89.7% (active)	-89.1% (active)
COc1cc(/C=C/C(=O)c2ccc(NC(=O)CSc3nnc(-c4ccc5nc(-c6ccccc6)[nH]c5c4)o3)cc2)cc(OC)c1OC	92.7%	99.3%	96.9%	114%	92.5%	142%	95.3%	105%	75.4%	115%
N#Cc1ccc(S(=O)(=O)Nc2ccc(-c3cnc(N)[nH]3)cc2)cc1	99.1%	96.4%	97.4%	105%	103%	100%	94%	98.4%	100%	105%
CNC(=O)c1cc(Oc2ccc3nc(NC(=O)c4cc(C)cc(C)c4)sc3c2)ccn1	97.2%	75%	103%	98.6%	93.1%	9.05% (active)	84.2%	89.7%	59%	85.4%
Nc1ccc(-c2nnc(SCc3ccc(O)c4ncccc34)n2-c2ccccc2)cc1	13.2%	44%	23.7%	17%	5.71% (active)	-21% (active)	17.5%	14.1%	19.9%	4.41% (active)
O=S(=O)(Nc1ccc(-n2cnc3cc(-c4ccc(O)cc4)ccc32)cc1)C1CC1	101%	96.2%	90.9%	86.8%	88.7%	115%	73.7%	82.2%	86.6%	123%
O=S(=O)(Nc1cc(Cl)cc(Cl)c1)c1ccc(-c2cnc(C3CC3)o2)cc1	42.9%	43.4%	49.9%	43.1%	18.7%	64.6%	33.9%	43.1%	50.3%	14.2%
C#C[C@]1(O)CC[C@H]2[C@@H]3CC=C4c5sc(Nc6ccc(OC)nc6)nc5CC[C@]4(C)[C@H]3CC[C@@]21C	63.1%	47.4%	85%	51.7%	41.5%	60%	36%	55.2%	-27.6% (active)	49.3%
CN(C)c1ncc(/C=C2\SC(=S)N(Cc3ccccc3Cl)C2=O)s1	80.4%	83.8%	80.5%	88.5%	29.1%	94.7%	77.9%	63.9%	67.3%	91.8%
CC(c1ccccc1)N1C(=O)/C(=C/c2csc(C#N)n2)SC1=S (stereo not given)	101%	97%	99.8%	103%	106%	85.5%	75.4%	95.8%	91%	91.8%
CNC(=O)c1cc(Oc2ccc3nc(NC(=O)c4ccc(CN5CCN(C)CC5)c(C(F)(F)F)c4)sc3c2)ccn1	51.8%	72.7%	94.5%	73.5%	53.2%	44.1%	79.3%	66.4%	22.3%	-29.9% (active)
